Some test systems named below: BT-549 breast; MDA-MB-435 melanoma; SW-620 colon; MCF7 breast; HCT-116 colon; HCC-2998 colon; KM12 colon.
Common to all, as to test: NCI-60 one-dose screen, 48 h (100 = growth as untreated, 0 = no growth, -100 = all killed)
What all share (details): 10 µM unless noted

The structures appear in SMILES notation. Compounds without any hit were thinned out: in the full panel of roughly 83,000, 20% have a hit.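 48-hour exposure, single concentration, 96-well plates; percent growth endpoint where 0 means no net growth. Active: below 10.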 Unmarked numbers belong to inactive results. The source made the active and inactive calls.

Regarding `COc1cnc2c(c1)C(=O)c1c-2n(CCCNCCO)c(=O)c2ccncc12`, the growth was 19% with BT-549 breast; 5.96% (active) in the assay on MDA-MB-435 melanoma; 9.91% (active) with SW-620 colon; 0.768% (active) in the assay on MCF7 breast; -49.8% (active) in the assay with HCT-116 colon; 26.4% with HCC-2998 colon. Further, the growth in the assay with KM12 colon was 6.99% (active).
Take `O=C1NC(=O)c2c1c1c3ccccc3ccc1c1[nH]c3ccc(Br)cc3c21`: the growth was 39.4% in the assay on BT-549 breast; 14% in the assay with MDA-MB-435 melanoma; 18% with SW-620 colon; 9.71% (active) in the assay with MCF7 breast; 7.95% (active) in the assay with HCT-116 colon; 49.3% with HCC-2998 colon. Also, the growth in the assay on KM12 colon is 4.99% (active).
Take `CCN1CCN(c2cc(C(=O)Nc3nc(-c4cc(OC)c(OC)c(OC)c4)cs3)cc(C(F)(F)F)c2)CC1`: the growth in the assay with BT-549 breast was 75.2%; with MDA-MB-435 melanoma, 74.4%; in the assay with SW-620 colon it was 65.6%; in the assay with MCF7 breast it was 39.8%; with HCT-116 colon, 33.4%; with HCC-2998 colon it was 43.9%. Besides, in the assay with KM12 colon, the growth is 71.1%.
Regarding `C#CCOc1ccc2ncnc(Nc3ccc(NC(=O)CCl)cc3)c2c1`, the growth in the assay on BT-549 breast was -19.5% (active); in the assay on MDA-MB-435 melanoma, 17.7%; in the assay on SW-620 colon, -13.9% (active); with MCF7 breast it was 5.26% (active); with HCT-116 colon it was 0.822% (active); in the assay on HCC-2998 colon it was 65.2%. Besides, the growth with KM12 colon is 8.97% (active).
Consider `CCS/C(Nc1ccccc1)=C(\C#N)C(=O)N/N=C/c1ccc(Cl)cc1Cl`, for which the growth with BT-549 breast is 45.4%; in the assay on MDA-MB-435 melanoma, -34.5% (active); in the assay on SW-620 colon, 18.6%; in the assay with MCF7 breast, 19.3%; in the assay on HCT-116 colon, 17.5%; in the assay with HCC-2998 colon, 48.4%. Further, in the assay on KM12 colon, the growth is 28%.
In the case of `O=S(=O)(NCCCNc1nccc(-c2c(-c3ccc(F)c(O)c3)nc3occn23)n1)c1ccccc1`, the growth is 114% with BT-549 breast; 37.4% with MDA-MB-435 melanoma; 100% with SW-620 colon; 77.3% in the assay with MCF7 breast; 52.6% in the assay with HCT-116 colon; 98.7% with HCC-2998 colon. Moreover, the growth with KM12 colon is 84.6%.
`CNC(=O)c1cc(Oc2ccc3nc(NC(C)=O)sc3c2)ccn1`: the growth was 96.9% with BT-549 breast; 102% in the assay with MDA-MB-435 melanoma; 98.9% with MCF7 breast; 89.2% with HCT-116 colon; 107% in the assay with HCC-2998 colon; 98.2% in the assay on KM12 colon.
Take `O=C(CCCCC1CCSS1)Nc1ncnc2n[nH]c(-c3ccc(Oc4ccccc4)cc3)c12` (stereo unspecified): the growth was 118% in the assay on BT-549 breast; -28.4% (active) in the assay with MDA-MB-435 melanoma; 43.2% with MCF7 breast; 36.7% in the assay with HCT-116 colon; 103% in the assay with HCC-2998 colon; 70.5% in the assay on KM12 colon.
As for `CC1=Nc2cnc(Nc3ccc(OCCN4CCCCC4)cc3)nc2Nc2ccccc21`, the growth with BT-549 breast was 78.6%; in the assay with MDA-MB-435 melanoma it was 56.3%; with SW-620 colon it was 62.3%; in the assay on MCF7 breast it was 67.6%; in the assay on HCT-116 colon, 64.1%; with HCC-2998 colon it was 67%. Moreover, the growth in the assay with KM12 colon is 12.8%.
